Compound activity: PubChem BioAssay, National Center for Advancing Translational Sciences (NCATS)
The entries come from a sample that favours hits as a whole.
RE007 growth inh – qHTS Assay for Inhibitors of the HIV-1 protein Vpr. S. pombe RE007 Vpr strain, BacTiter-Glo ATP luminescence, 24 h. 360,000 tested, 0.21% active. Potency, µM (series often up to 92.2 µM), without a hit: at the highest dose activity change, negative = less growth, most hits filed as inhibitors; active = well fitted falling curve with a large enough effect; inconclusive = small, poorly fitted or top-dose-only effect; inactive = no such curve, though single readings can be large or run the other way; note: potency is the fitted concentration of half-maximal effect; % is set by controls: 0 for no effect and ±100 for the full control effect; nearly all actives have a fitted effect of over 50% in size
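Fission yeast RE007 carrying one integrated HIV-1 vpr copy, seeded at OD 0.01 in PMG+AL medium with 23 nL pinned compound. Grown 24 h at 30 degrees; viability read by BacTiter-Glo luminescence after 5 min.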
Giardia FBPA inh – qHTS Assay for Inhibitors of Fructose-1,6-bisphosphate Aldolase from Giardia Lamblia; A8B2U2; Potency, µM (series often up to 59.6 µM), for inactives: top-dose activity, negative = inhibition, actives largely listed as inhibitors; purified Giardia FBPA; AID 2451, 2010; 290,000 tested, 0.71% active; note: potency is the fitted concentration of half-maximal effect; % is set by controls: 0 for no effect and ±100 for the full control effect; nearly all actives have a fitted effect of over 55% in size
Target sequence (A8B2U2 whole entry, looked up): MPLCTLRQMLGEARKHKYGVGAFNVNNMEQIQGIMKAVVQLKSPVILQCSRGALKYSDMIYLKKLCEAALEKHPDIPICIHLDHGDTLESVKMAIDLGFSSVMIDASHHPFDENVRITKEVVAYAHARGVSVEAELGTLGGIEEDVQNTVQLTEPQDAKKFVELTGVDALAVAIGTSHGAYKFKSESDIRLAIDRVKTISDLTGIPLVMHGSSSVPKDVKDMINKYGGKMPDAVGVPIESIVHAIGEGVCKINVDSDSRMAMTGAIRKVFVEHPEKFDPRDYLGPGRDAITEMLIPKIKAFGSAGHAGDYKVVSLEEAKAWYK
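Giardia FBPA (40 nM reagent) was preincubated 10 min at RT with compound (up to 57.5 uM final), then substrate plus GAPDH/TPI/NAD/arsenate coupling system with diaphorase/resazurin was added; resorufin fluorescence (525/598 nm) was read after 20 min.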
CHX counter – Cycloheximide Counterscreen for Small Molecule Inhibitors of Shiga Toxin; cell reporter, cycloheximide protein synthesis inhibition counterscreen; AID 2314, 2010; max response, %; 300,000 tested, 12% active; in the data active = max response mostly above about 13%, no sharp cut-off; inactive = mostly below about 14%; note: read at 38.3 µM for the half of the compounds with a filed dose; 0% is about no effect
TbPYK inhibitor – qHTS of Trypanosoma Brucei Inhibitors. 410,000 tested, 0.12% active. Potency, µM (titrated, usually from 76.8 µM), for inactives: at the top dose activity, negative = inhibition, hits mostly inhibitors. pyruvate kinase (Trypanosoma brucei), Q57TT1. TbPYK enzyme, Kinase-Glo Plus ATP luminescence, 45 min. AID 624173, 2012; note: potency is the fitted concentration of half-maximal effect; % is set by controls: 0 for no effect and ±100 for the full control effect; nearly all actives have a fitted effect of over 50% in size
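Enzyme and substrate buffer are dispensed first and compound is pin-transferred. ADP at 130 uM final then starts the reaction, which runs 45 min at room temperature. Detection reagent is added for 10 min before luminescence is imaged.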
LmPK inhibitor – qHTS Assay for Inhibitors of Leishmania Mexicana Pyruvate Kinase (LmPK) | Q27686 | Potency, µM (titrated, usually from 57.5 µM), without a hit: at the highest dose activity change, negative = inhibition, usual class: inhibitors | 290,000 tested, 0.37% active | purified LmPK, Kinase-Glo ATP luminescence, 1 h; note: potency is the fitted concentration of half-maximal effect; % is set by controls: 0 for no effect and ±100 for the full control effect
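0.1 nM LmPK, 0.5 mM PEP, 0.1 mM ADP; 50 mM imidazole pH 7.2, 7 mM MgCl2, 50 mM KCl; 1 h RT. Kinase-Glo luminescence readout, normalized to no-enzyme (full inhibition) and uninhibited wells.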
Shiga inhibitor – A qHTS for Small Molecule Inhibitors of Shiga Toxin; Vero cells, Shiga toxin protein synthesis inhibition reporter; inhibition, % at 38.7 µM; 290,000 tested, 9.2% active; AID 2315, 2010; in the data active = inhibition mostly above about 28%, no sharp cut-off; inactive = mostly below about 43%; note: 0% is about no effect
An asterisk follows results filed as active; ? = inconclusive; / = no result shown; + = active, no number. Unless noted, calls come from the whole dose curve; as a rule, active = well fitted curve in the direction sought with a large enough effect; inconclusive = small, poorly fitted or top-dose-only effect, or another doubt; inactive = no such curve, though single readings can be large; an effect the other way counts as inactive or inconclusive.

SMILES | RE007 growth inh | Giardia FBPA inh | CHX counter | TbPYK inhibitor | LmPK inhibitor | Shiga inhibitor
C/C(=N\N1CCCCC1)c1c(O)[nH]c(=O)[nH]c1=O | / | 1% | 18* | -1% | -4% | 10
CCN(CC)c1ccc(C2Nc3cccc4cccc(c34)N2)cc1 | -17% | -25% | 25* | -4% | -1% | 24
O=C1CN(C(=O)COc2ccc(Cl)cc2)C(c2ccc(F)cc2)c2cc(Br)ccc2N1 (stereo not given) | / | / | / | -3% | / | /
CCC(C(=O)NCc1ccc2c(c1)CCN2C(=O)c1ccc(F)cc1)c1ccccc1 (stereo not given) | / | / | / | -2% | / | /
CC(C)C(=O)Nc1cccc(C(=O)Nc2nnc(C(C)C)s2)c1 | -5% | 3% | 42* | 4% | 2% | 92*
CC(=O)c1cccc(NC(=O)c2cc(Cl)sc2Cl)c1 | ? | 0% | 25* | -2% | -2% | 39*
Cc1ccc(C2=Nc3ccccc3N(CC(=O)NCc3ccccc3Cl)C(=O)C2)cc1C | / | / | / | -1% | / | /
COc1ccc2c(Cl)c(C(=O)N/N=C/c3ccc4c(c3)OCO4)sc2c1 | -1% | 2% | 6 | 4% | 4% | 8
O=C1C2C3C=CC(CNS(=O)(=O)c4ccccc4)(O3)C2C(=O)N1c1ccc(Cl)cc1 (stereo not given) | 3.2µM* | 1% | 9 | -10% | -7% | 1
COc1ccc(Br)cc1CNC(=O)Nc1cccs1 | -4% | 2% | -1 | -15% | 4% | -4
COc1ccc(CCNC(=O)Cn2c(=O)cc(C(F)(F)F)c3c(C)nn(C)c32)cc1OC | / | / | / | 4% | / | /
CCC(C(=O)Nc1ccc(C)c(Cl)c1)n1c(=O)c(-c2ccccc2NC(C)=O)nc2ccccc21 (stereo not given) | / | / | / | -5% | / | /
Cc1c(-c2nc(-c3ccc(C(F)(F)F)cc3)no2)n(C)oc1=O | -9% | 3% | 70* | 0% | -4% | 129*
Cc1cn2c(=O)cc(COc3cccc(NC(=O)c4ccccc4Cl)c3)nc2s1 | / | / | / | 3% | / | /
O=C(COC(=O)c1c(F)cccc1F)Nc1ccc2c(c1)OCO2 | -1% | / | / | 7% | / | /
CCn1c(=O)c(-c2nc3ccccc3[nH]2)c(O)c2ccccc21 | -5% | 3% | 22* | -1% | 5% | 35
O=C(NCc1ccco1)c1cc(-c2ccc(Cl)cc2)on1 | 1% | -2% | 20* | 7% | -3% | 77
O=c1c(-c2ccc(Cl)cc2)nc2cnc(N3CCNCC3)nc2n1Cc1ccc(F)cc1 | / | 0% | / | -7% | / | /
CCc1ccc(NC(=O)CCNS(=O)(=O)c2ccc3c(c2)CCCC(=O)N3)cc1 | / | / | / | -10% | / | /
Cc1cc(C)cc(NC(=O)COC(=O)c2n[nH]c3ccccc23)c1 | -2% | -3% | 31 | 3% | -21% | 65*
CC1CCN(c2ccc(C(=O)NCc3cccs3)cn2)CC1 | 8% | 1% | 52* | 8% | 2% | 78
Cc1ccc(C)c(NC(=O)CSc2nccn2Cc2ccco2)c1 | 7% | 6% | 24* | 1% | 0% | 54*
O=C(OCC(=O)c1ccc[nH]1)c1ccc2ccccc2n1 | -16% | -4% | 19* | 2% | 2% | 18
O=C(Nc1ccc(F)cc1)Nc1csc2c1CCCC2 | / | / | / | -2% | / | /
C=CCNC(=S)Nc1sc2c(c1C#N)CCCC2 | -15% | ? | 23* | -10% | 1% | 68
SMILES | RE007 growth inh | Giardia FBPA inh | CHX counter | TbPYK inhibitor | LmPK inhibitor | Shiga inhibitor
CCOc1ccc2oc(C(=O)OCC(=O)NC3CCCCC3)c(C)c2c1 | -8% | / | / | 1% | / | /
COC(=O)c1ccc(C)c(NC(=O)CCSc2ccccc2)c1 | 6% | 1% | 9 | 6% | 1% | -3
CC(C)C(=O)Nc1ccc(C(=O)Nc2nnc(C(C)C)s2)cc1 | -8% | 3% | 31 | 1% | 4% | 44*
CCOC(=O)c1ccc(-n2c(CCC(=O)O)ccc2-c2ccccc2)cc1O | / | / | / | -6% | / | /
c1ccc2oc(SCc3nc4ccccc4s3)nc2c1 | -27% | 16% | 43* | -18% | -8% | +
CCc1ccc(CCN2C(=O)c3ccccc3C2=O)nc1 | -7% | -1% | 25* | 2% | 1% | 32
CC(C)CN(c1ccccc1)S(=O)(=O)c1nnc(NC(=O)C2CCCCC2)s1 | / | / | / | -6% | / | /
Cc1cnc(C(=O)OC(C(=O)c2ccccc2)c2ccccc2)cn1 (stereo not given) | 4% | / | / | 0% | / | /
CS(=O)(=O)N(CC(=O)NCCSc1ccccc1)c1cc(C(F)(F)F)ccc1Cl | / | / | / | 7% | / | /
CNS(=O)(=O)c1ccc(-c2ccc(C=C3C(=O)NC(=O)NC3=O)o2)cc1 | 3% | -3% | -3 | ? | -7% | -3
COc1cc(OC)c(NC(=O)c2noc3c2CSc2ccccc2-3)cc1Cl | / | / | / | 6% | / | /
COc1cccc(NC(=O)C2CCN(Cc3cnn(-c4ccccc4)c3-n3cccc3)CC2)c1 | -2% | -5% | 51* | -8% | 0% | 73
CCCNS(=O)(=O)c1ccc(NC(=O)c2ccccn2)cc1 | -16% | -5% | 29 | -20% | ? | 92*
C/C(=N\N=C(N)N)c1cccc([N+](=O)[O-])c1 | 7% | 0% | -5 | -11% | -1% | -2
Cc1c(C(=O)NCc2ccoc2)oc2ccc3c(c12)C(=O)CC(C)(C)O3 | 9% | 3% | 61* | -3% | 0% | 119*
CCCN1CCC(=O)N([C@H](CSc2ccc(OC)cc2)Cc2ccccc2)CC1 | 5% | 2% | -1 | 4% | 2% | -6
Cc1cc(-c2nc(-c3ccncc3)no2)ccc1[N+](=O)[O-] | 10% | 14% | 33* | -6% | -6% | 88*
CCOC(=O)c1cnc2cc(-c3ccc(Cl)cc3)nn2c1N | -2% | 5% | 27* | 3% | -4% | 35
CCCCN=C1NN=C(c2cc3ccccc3o2)CS1 | -2% | 5% | 41* | -10% | -3% | 53*
COc1ccc(-c2nnc(SCC(=O)Nc3cccc(F)c3)s2)cc1 | / | / | / | -4% | / | /
CCN1C(=O)CC(N2CCC(C(=O)N3CCOCC3)CC2)C1=O (stereo not given) | ? | 1% | -2 | 2% | -10% | -3
COc1ccc(CC(=O)Nc2ccc(-c3nnc(-c4ccccc4)o3)cc2)cc1OC | -10% | 1% | 15* | 0% | 1% | 10
